Here are results for nine molecules from PubChem BioAssay (NCI).

About 83,000 compounds went through this panel and 20% of them were active in at least one assay; those are over-represented in the sample as a whole.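 Percent growth is the endpoint: 0 to 100 indicates growth inhibition (40 means 60% inhibition), 0 means no net growth, and negative values indicate cell death.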 Unmarked numbers belong to inactive results. Activity calls are given as the source filed them. How the source made its calls: active means growth percent below 10; inactive means the rest.

Common to all, as to experiment: NCI-60 one-dose screen, 48 h (100 = growth as untreated, 0 = no growth, -100 = all killed)
One experiment relates to HCT-15 colon. Conditions: 10 µM.
Another experiment deals with HT29 colon. Conditions: 10 µM.
For another experiment, the system named is SNB-75 CNS. Particulars: 10 µM.
A further experiment concerns SNB-19 CNS. Conditions: 10 µM.
A further experiment relates to U251 CNS. Conditions: 10 µM.
A further experiment deals with PC-3 prostate. Conditions: 10 µM.
A further experiment relates to SK-MEL-5 melanoma. Particulars: 10 µM.
The subject of a further experiment is UACC-62 melanoma. Conditions: 10 µM unless noted.
The test system of a further experiment is LOX IMVI melanoma. Particulars: 10 µM.
A further experiment relates to SK-MEL-28 melanoma. Conditions: 10 µM.
Another experiment has as its system SK-MEL-2 melanoma. Particulars: 10 µM.
In another experiment the test system is SN12C renal. Particulars: 10 µM.
Another experiment concerns UO-31 renal. Conditions: 10 µM.
For the next experiment, the system named is TK-10 renal. Particulars: 10 µM unless noted.
The test system of a further experiment is ACHN renal. Particulars: 10 µM.
In a further experiment the test system is CAKI-1 renal. Conditions: 10 µM.
A further experiment deals with A498 renal. Particulars: 10 µM.
In the next experiment the test system is MOLT-4 leukemia. Particulars: 10 µM.
The next experiment deals with CCRF-CEM leukemia. Particulars: 10 µM.
A further experiment has as its system EKVX NSCLC. Conditions: 10 µM.

Consider `CC(C)(N)COS(=O)(=O)O`, for which the growth in the experiment with HCT-15 colon was 103%; in the experiment with HT29 colon it was 113%; in the experiment on SNB-75 CNS it was 91.5%; in the experiment on SNB-19 CNS it was 93%; in the experiment with U251 CNS, 103%; in the experiment on PC-3 prostate, 95.9%. For the same molecule, the growth was 102% with SK-MEL-5 melanoma; 102% in the experiment with UACC-62 melanoma; 113% in the experiment on LOX IMVI melanoma; 96.3% in the experiment on SK-MEL-28 melanoma; 117% in the experiment on SK-MEL-2 melanoma; 93.6% with SN12C renal. The growth in the experiment with UO-31 renal is 100%; with TK-10 renal, 115%; in the experiment with ACHN renal, 114%; in the experiment on CAKI-1 renal, 103%; in the experiment on A498 renal, 113%; in the experiment with MOLT-4 leukemia, 96.9%.

`N#CCCc1ccc(O)cc1`: the growth is 95.1% in the experiment with HCT-15 colon; 108% with HT29 colon; 88.3% with SNB-75 CNS; 110% in the experiment with SNB-19 CNS; 96.9% with U251 CNS; 102% with PC-3 prostate. Also, the growth is 105% in the experiment on SK-MEL-5 melanoma; 102% in the experiment with UACC-62 melanoma; 107% in the experiment on LOX IMVI melanoma; 105% with SK-MEL-28 melanoma; 104% in the experiment with SK-MEL-2 melanoma; 107% in the experiment with SN12C renal. Also, the growth in the experiment with UO-31 renal was 90.5%; in the experiment on TK-10 renal, 113%; in the experiment on ACHN renal, 99.9%; in the experiment with CAKI-1 renal, 95.4%; in the experiment on A498 renal, 104%; in the experiment with MOLT-4 leukemia it was 98.5%.

Take `C/C(=N\O)C1(O)CCCCC1`: the growth is 93.6% with HCT-15 colon; 110% with HT29 colon; 91.7% with SNB-75 CNS; 105% in the experiment on SNB-19 CNS; 95.1% with U251 CNS; 129% with PC-3 prostate. In addition, the growth with SK-MEL-5 melanoma was 87.9%; with UACC-62 melanoma, 59.2%; in the experiment on LOX IMVI melanoma it was 98.8%; in the experiment with SK-MEL-28 melanoma, 114%; in the experiment on SK-MEL-2 melanoma, 82.9%; in the experiment with SN12C renal it was 101%. The growth in the experiment on UO-31 renal was 96.8%; with ACHN renal, 97.7%; in the experiment on CAKI-1 renal it was 99.3%; in the experiment on A498 renal, 99.1%; with CCRF-CEM leukemia, 99.4%; with MOLT-4 leukemia, 89.8%.

Consider `CC(=Nc1ccccc1)C1=C(O)C(Cc2cccc(F)c2)NC1=O` (stereo unspecified), for which the growth in the experiment with HCT-15 colon is 8.21% (active); in the experiment on HT29 colon it was -12.1% (active); in the experiment with SNB-75 CNS it was 78.3%; with SNB-19 CNS, 36.2%; in the experiment with U251 CNS, 10.8%; in the experiment on PC-3 prostate it was 19.2%. In addition, the growth is 1.57% (active) with SK-MEL-5 melanoma; 32.9% in the experiment with UACC-62 melanoma; 5.05% (active) with LOX IMVI melanoma; 63.5% in the experiment with SK-MEL-28 melanoma; 13.1% in the experiment with SK-MEL-2 melanoma; 29.7% in the experiment on SN12C renal. Besides, the growth in the experiment on UO-31 renal was 35.9%; in the experiment with TK-10 renal it was 44.4%; with ACHN renal, 26.4%; in the experiment with CAKI-1 renal, 37.2%; with A498 renal it was 0.117% (active); with CCRF-CEM leukemia, 6.2% (active). The growth with MOLT-4 leukemia was -12.4% (active).

Take `COc1cc2c(cc1O)CC[C@@H]1C2CC[C@@]2(C)C1CC[C@@H]2O` (stereo partly specified): the growth in the experiment on HCT-15 colon was 29.9%; in the experiment on HT29 colon, 22.4%; in the experiment on SNB-75 CNS it was 3.42% (active); in the experiment with SNB-19 CNS, 28.9%; in the experiment with U251 CNS, 33.5%; in the experiment with PC-3 prostate it was 19.7%. Besides, the growth was -22.1% (active) with SK-MEL-5 melanoma; 22.2% with UACC-62 melanoma; 48% in the experiment on LOX IMVI melanoma; 71.1% with SK-MEL-2 melanoma; 37.9% with EKVX NSCLC; 53.2% in the experiment with SN12C renal. In addition, the growth with UO-31 renal is 41.8%; with TK-10 renal it was 63%; in the experiment on ACHN renal, 61.9%; in the experiment on CAKI-1 renal it was 33.7%; in the experiment on CCRF-CEM leukemia, 8.85% (active); in the experiment on MOLT-4 leukemia, 31.8%.

For `C=CCNc1nnc(C)s1`, the growth in the experiment with HCT-15 colon is 104%; in the experiment with HT29 colon, 116%; in the experiment with SNB-75 CNS it was 102%; in the experiment with SNB-19 CNS it was 109%; with U251 CNS, 107%; with PC-3 prostate, 89.6%. Further, the growth is 107% in the experiment on SK-MEL-5 melanoma; 97.1% with UACC-62 melanoma; 97.8% in the experiment on LOX IMVI melanoma; 104% in the experiment with SK-MEL-28 melanoma; 109% in the experiment with EKVX NSCLC; 95.6% in the experiment on SN12C renal. Also, the growth in the experiment with UO-31 renal is 81.1%; in the experiment with TK-10 renal, 123%; in the experiment on ACHN renal, 96.7%; in the experiment on CAKI-1 renal, 119%; in the experiment on A498 renal, 123%; with CCRF-CEM leukemia, 105%. The growth in the experiment on MOLT-4 leukemia is 168%.

Turning to `c1ccc(Sc2ccccc2)cc1`, the growth with HCT-15 colon was 99.4%; in the experiment on HT29 colon, 102%; in the experiment on SNB-75 CNS, 99.7%; in the experiment with SNB-19 CNS, 98.2%; in the experiment on U251 CNS, 94.5%; with PC-3 prostate, 95.9%. Also, the growth in the experiment on SK-MEL-5 melanoma is 104%; in the experiment with UACC-62 melanoma, 101%; in the experiment with SK-MEL-28 melanoma, 107%; in the experiment on SK-MEL-2 melanoma, 97.5%; in the experiment with EKVX NSCLC it was 101%; with SN12C renal, 105%. Also, the growth in the experiment on UO-31 renal is 87%; in the experiment with TK-10 renal it was 101%; in the experiment with ACHN renal, 108%; in the experiment with A498 renal it was 97.6%; in the experiment on CCRF-CEM leukemia, 97.7%; in the experiment with MOLT-4 leukemia, 87.4%.

As to `O=[N+]([O-])c1ccc(Cl)c(S(=O)(=O)O)c1`, the growth in the experiment with HCT-15 colon is 96.6%; in the experiment on HT29 colon, 138%; in the experiment with SNB-75 CNS it was 85.8%; with SNB-19 CNS, 106%; with U251 CNS, 111%; with PC-3 prostate it was 108%. For the same molecule, the growth in the experiment on SK-MEL-5 melanoma is 104%; with UACC-62 melanoma it was 105%; in the experiment on LOX IMVI melanoma it was 102%; in the experiment on SK-MEL-28 melanoma it was 111%; with EKVX NSCLC, 111%; in the experiment with SN12C renal it was 103%. Moreover, the growth in the experiment on UO-31 renal was 89.3%; in the experiment on TK-10 renal it was 136%; with ACHN renal it was 101%; in the experiment with CAKI-1 renal, 106%; in the experiment on A498 renal, 113%; in the experiment on CCRF-CEM leukemia, 81.3%. Further, the growth with MOLT-4 leukemia was 89.7%.

`COc1cc([C@@H]2c3cc4c(cc3[C@H](O)[C@H]3COC(=O)[C@H]23)OCO4)cc(OC)c1OC`: the growth with HCT-15 colon is 10.4%; with HT29 colon, 4.93% (active); in the experiment on SNB-75 CNS, 30.6%; in the experiment on SNB-19 CNS it was 34.7%; in the experiment on U251 CNS, 16.5%; with PC-3 prostate, 23.3%. Further, the growth with SK-MEL-5 melanoma was -25% (active); in the experiment with UACC-62 melanoma, 40.5%; with LOX IMVI melanoma, 22%; in the experiment on SK-MEL-28 melanoma, 58.8%; with EKVX NSCLC, 38.8%; in the experiment on SN12C renal it was 32.9%. Moreover, the growth was 48.2% with UO-31 renal; 51.4% in the experiment with TK-10 renal; 34.6% in the experiment on ACHN renal; 26.9% in the experiment on CAKI-1 renal; -10.2% (active) in the experiment on A498 renal; 6.58% (active) in the experiment on CCRF-CEM leukemia. Moreover, the growth in the experiment with MOLT-4 leukemia is -6.06% (active).
